Test results from ChEMBL document CHEMBL2218924, “A broad activity screen in support of a chemogenomic map for kinase signalling research and drug discovery” (Biochem J, 2013).

Tests used:
[1] = target: T1, Serine/threonine-protein kinase 3 (Homo sapiens) (UniProt Q13188); settings: at 1 µM
T1 sequence (whole entry): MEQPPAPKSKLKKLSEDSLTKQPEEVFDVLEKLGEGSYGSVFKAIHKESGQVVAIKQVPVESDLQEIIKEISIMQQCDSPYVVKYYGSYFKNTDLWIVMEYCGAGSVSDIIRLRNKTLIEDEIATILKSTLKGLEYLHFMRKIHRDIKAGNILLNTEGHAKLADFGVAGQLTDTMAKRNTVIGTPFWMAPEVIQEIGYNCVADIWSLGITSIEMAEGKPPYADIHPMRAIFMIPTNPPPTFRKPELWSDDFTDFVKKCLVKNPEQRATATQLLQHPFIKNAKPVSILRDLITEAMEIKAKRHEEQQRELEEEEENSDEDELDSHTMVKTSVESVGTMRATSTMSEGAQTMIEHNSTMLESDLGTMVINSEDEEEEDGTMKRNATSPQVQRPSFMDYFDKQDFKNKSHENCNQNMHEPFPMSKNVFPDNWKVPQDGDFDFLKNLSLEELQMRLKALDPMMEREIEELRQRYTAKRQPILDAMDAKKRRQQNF

[2] = target: T1, Serine/threonine-protein kinase 3 (Homo sapiens); settings: at 10 µM
[3] = target: Serine/threonine-protein kinase 24 (Homo sapiens) (UniProt Q9Y6E0); settings: at 1 µM
[4] = target: Serine/threonine-protein kinase 24 (Homo sapiens) (UniProt Q9Y6E0); settings: at 10 µM
[5] = target: T2, Tyrosine-protein kinase Mer (Homo sapiens) (UniProt Q12866); settings: at 1 µM
T2 sequence (whole entry): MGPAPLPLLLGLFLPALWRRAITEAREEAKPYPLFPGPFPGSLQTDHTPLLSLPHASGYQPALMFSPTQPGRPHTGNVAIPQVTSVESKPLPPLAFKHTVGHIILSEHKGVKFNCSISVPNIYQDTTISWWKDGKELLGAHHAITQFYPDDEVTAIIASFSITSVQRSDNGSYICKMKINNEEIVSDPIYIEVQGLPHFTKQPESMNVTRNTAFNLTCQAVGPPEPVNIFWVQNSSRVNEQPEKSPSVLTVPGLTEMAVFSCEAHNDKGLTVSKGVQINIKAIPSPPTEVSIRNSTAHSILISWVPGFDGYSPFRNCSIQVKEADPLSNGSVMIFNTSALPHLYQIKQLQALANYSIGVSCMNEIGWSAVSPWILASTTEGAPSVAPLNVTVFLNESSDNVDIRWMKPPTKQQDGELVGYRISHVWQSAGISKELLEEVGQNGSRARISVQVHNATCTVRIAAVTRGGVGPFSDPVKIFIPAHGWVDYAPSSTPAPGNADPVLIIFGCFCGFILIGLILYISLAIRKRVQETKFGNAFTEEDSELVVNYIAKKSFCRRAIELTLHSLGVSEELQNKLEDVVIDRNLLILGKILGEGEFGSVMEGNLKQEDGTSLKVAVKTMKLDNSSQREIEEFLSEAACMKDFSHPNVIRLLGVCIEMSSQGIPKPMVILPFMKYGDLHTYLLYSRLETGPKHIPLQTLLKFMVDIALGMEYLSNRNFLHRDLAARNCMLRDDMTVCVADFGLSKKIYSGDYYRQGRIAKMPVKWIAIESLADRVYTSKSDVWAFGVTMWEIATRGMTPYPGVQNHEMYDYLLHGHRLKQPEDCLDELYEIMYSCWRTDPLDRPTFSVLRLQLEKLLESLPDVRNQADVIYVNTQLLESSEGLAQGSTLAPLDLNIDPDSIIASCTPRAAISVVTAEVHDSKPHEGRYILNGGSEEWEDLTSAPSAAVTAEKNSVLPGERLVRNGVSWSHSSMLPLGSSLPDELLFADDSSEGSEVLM

[6] = target: T2, Tyrosine-protein kinase Mer (Homo sapiens); settings: at 10 µM
[7] = target: Hepatocyte growth factor receptor (Homo sapiens) (UniProt P08581); settings: at 1 µM
[8] = target: Hepatocyte growth factor receptor (Homo sapiens) (UniProt P08581); settings: at 10 µM
[9] = target: MAP kinase-interacting serine/threonine-protein kinase 2 (Homo sapiens) (UniProt Q9HBH9); settings: at 1 µM
[10] = target: MAP kinase-interacting serine/threonine-protein kinase 2 (Homo sapiens) (UniProt Q9HBH9); settings: at 10 µM
[11] = target: T3, Muscle, skeletal receptor tyrosine-protein kinase (Homo sapiens) (UniProt O15146); settings: at 1 µM
T3 sequence (whole entry): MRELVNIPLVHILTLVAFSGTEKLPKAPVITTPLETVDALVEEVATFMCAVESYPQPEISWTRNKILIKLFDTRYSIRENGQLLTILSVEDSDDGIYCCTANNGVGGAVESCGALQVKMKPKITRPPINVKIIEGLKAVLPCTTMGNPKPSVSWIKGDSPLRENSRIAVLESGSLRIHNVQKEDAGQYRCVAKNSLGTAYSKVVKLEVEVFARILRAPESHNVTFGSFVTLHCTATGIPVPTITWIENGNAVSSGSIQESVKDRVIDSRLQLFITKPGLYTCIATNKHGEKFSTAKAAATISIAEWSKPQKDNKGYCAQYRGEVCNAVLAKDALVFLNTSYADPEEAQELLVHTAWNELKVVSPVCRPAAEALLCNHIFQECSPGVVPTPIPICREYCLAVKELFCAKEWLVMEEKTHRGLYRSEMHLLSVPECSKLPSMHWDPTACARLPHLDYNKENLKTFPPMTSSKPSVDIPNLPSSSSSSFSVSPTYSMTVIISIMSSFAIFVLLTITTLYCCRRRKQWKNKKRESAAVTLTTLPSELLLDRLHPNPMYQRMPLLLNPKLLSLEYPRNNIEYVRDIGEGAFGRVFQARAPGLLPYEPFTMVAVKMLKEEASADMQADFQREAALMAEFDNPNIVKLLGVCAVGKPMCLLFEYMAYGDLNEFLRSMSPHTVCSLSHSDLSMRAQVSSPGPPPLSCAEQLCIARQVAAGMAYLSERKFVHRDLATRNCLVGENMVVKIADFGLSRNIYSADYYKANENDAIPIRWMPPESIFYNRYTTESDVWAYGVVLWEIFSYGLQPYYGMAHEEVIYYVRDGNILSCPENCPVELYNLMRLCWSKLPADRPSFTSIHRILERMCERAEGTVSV

[12] = target: T3, Muscle, skeletal receptor tyrosine-protein kinase (Homo sapiens); settings: at 10 µM
[13] = target: T4, Serine/threonine-protein kinase Nek11 (Homo sapiens) (UniProt Q8NG66); settings: at 1 µM
T4 sequence (whole entry): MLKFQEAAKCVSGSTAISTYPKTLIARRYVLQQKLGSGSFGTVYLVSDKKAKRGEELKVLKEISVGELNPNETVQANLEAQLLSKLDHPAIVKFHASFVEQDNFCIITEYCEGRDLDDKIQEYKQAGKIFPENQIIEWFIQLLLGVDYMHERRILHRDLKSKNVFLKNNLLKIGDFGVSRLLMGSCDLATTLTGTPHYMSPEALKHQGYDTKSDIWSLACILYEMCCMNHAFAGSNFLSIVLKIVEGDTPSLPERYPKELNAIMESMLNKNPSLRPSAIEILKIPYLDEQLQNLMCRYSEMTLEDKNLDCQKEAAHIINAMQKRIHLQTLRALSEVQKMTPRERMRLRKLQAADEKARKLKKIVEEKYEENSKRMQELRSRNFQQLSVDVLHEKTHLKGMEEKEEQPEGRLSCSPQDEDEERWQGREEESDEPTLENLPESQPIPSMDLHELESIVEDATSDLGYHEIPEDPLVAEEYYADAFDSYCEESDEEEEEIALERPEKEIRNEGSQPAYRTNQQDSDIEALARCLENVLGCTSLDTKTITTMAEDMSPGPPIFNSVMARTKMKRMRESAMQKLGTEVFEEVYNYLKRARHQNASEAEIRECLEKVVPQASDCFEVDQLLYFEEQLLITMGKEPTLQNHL

[14] = target: T4, Serine/threonine-protein kinase Nek11 (Homo sapiens); settings: at 10 µM
[15] = target: T5, Serine/threonine-protein kinase Nek2 (Homo sapiens) (UniProt P51955); settings: at 1 µM
T5 sequence (whole entry): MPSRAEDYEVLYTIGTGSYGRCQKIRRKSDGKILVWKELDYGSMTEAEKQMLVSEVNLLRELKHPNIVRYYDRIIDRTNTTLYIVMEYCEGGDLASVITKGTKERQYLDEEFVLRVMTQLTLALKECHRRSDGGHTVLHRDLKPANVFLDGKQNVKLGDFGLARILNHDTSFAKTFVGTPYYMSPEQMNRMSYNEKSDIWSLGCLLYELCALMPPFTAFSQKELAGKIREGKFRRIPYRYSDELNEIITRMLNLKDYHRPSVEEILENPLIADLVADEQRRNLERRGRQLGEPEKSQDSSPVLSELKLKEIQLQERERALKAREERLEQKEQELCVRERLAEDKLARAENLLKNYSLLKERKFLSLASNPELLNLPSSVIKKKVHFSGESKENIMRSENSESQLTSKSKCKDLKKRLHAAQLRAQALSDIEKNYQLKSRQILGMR

[16] = target: T5, Serine/threonine-protein kinase Nek2 (Homo sapiens); settings: at 10 µM
[17] = target: T6, Serine/threonine-protein kinase Nek3 (Homo sapiens) (UniProt P51956); settings: at 1 µM
T6 sequence (whole entry): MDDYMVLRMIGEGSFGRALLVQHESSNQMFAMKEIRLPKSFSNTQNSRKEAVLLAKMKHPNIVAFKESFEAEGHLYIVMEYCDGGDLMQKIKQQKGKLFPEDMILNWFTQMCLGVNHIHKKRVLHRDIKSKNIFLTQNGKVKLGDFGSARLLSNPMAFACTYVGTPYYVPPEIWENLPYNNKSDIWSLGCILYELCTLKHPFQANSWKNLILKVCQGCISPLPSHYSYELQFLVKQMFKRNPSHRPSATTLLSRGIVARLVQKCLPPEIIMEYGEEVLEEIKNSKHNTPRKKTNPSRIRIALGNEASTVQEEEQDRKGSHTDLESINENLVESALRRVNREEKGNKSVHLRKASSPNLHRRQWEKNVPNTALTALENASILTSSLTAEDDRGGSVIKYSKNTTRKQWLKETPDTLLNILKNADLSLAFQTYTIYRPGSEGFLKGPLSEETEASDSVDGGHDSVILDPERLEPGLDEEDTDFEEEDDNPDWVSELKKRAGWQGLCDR

[18] = target: T6, Serine/threonine-protein kinase Nek3 (Homo sapiens); settings: at 10 µM
[19] = target: Serine/threonine-protein kinase tousled-like 2 (Homo sapiens) (UniProt Q86UE8); settings: at 1 µM
[20] = target: Serine/threonine-protein kinase tousled-like 2 (Homo sapiens) (UniProt Q86UE8); settings: at 10 µM

Serine/threonine-protein kinase tousled-like 2 (Homo sapiens), sequence (Q86UE8 whole entry, looked up): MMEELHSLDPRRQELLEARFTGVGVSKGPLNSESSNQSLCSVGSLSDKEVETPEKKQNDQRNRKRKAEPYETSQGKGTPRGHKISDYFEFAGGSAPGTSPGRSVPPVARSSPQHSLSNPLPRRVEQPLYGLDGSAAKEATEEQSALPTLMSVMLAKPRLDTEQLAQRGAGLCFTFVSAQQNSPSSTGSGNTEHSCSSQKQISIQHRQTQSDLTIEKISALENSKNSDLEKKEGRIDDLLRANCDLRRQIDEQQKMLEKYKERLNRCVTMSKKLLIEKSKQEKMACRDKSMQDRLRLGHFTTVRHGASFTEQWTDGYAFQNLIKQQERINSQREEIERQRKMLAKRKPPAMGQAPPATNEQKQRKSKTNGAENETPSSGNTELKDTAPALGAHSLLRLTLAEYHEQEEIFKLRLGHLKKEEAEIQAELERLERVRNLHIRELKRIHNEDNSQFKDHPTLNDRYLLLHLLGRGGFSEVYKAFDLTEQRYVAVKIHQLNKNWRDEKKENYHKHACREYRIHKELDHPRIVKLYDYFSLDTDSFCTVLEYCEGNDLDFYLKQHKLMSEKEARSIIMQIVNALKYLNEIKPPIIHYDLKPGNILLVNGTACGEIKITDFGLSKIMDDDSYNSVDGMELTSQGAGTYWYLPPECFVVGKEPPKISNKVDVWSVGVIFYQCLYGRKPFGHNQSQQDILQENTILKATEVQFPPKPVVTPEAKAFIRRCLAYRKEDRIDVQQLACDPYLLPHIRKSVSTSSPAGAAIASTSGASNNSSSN
Hepatocyte growth factor receptor (Homo sapiens), sequence (P08581 whole entry): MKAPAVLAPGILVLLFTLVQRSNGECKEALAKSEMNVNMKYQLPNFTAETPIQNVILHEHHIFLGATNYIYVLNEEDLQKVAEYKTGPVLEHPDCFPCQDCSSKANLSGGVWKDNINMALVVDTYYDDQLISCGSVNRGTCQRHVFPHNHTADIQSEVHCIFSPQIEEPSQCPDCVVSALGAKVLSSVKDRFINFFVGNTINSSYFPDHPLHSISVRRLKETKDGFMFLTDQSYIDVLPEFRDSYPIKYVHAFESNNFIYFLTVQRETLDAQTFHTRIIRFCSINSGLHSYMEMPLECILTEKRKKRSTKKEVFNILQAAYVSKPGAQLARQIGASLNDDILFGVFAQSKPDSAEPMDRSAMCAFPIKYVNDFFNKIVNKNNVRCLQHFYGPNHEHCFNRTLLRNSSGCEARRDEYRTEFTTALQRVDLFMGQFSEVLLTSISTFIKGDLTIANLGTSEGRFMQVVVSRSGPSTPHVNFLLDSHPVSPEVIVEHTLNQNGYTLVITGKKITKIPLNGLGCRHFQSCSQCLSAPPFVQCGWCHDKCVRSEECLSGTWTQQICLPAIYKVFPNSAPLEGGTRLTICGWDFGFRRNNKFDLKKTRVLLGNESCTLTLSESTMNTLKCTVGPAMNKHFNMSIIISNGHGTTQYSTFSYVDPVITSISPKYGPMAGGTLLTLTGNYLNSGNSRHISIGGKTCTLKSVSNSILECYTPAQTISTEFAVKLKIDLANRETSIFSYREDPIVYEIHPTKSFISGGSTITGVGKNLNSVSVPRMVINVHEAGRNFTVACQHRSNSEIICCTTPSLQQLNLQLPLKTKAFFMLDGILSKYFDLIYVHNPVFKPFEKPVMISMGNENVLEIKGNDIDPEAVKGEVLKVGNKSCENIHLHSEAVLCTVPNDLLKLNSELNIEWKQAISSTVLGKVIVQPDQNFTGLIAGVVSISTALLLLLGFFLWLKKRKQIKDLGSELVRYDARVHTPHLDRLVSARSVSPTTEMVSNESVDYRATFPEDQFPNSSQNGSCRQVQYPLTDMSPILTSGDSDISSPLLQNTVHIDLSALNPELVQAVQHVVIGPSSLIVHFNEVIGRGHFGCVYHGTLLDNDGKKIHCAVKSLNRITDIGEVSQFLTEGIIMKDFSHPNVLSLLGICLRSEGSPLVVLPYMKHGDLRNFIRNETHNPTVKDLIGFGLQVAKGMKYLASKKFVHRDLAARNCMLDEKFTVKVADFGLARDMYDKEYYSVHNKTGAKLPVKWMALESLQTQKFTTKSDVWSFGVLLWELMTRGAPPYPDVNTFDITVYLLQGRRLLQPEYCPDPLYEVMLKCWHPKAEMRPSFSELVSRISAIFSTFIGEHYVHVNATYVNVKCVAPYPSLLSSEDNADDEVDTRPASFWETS
Serine/threonine-protein kinase 24 (Homo sapiens), sequence (Q9Y6E0 whole entry, looked up): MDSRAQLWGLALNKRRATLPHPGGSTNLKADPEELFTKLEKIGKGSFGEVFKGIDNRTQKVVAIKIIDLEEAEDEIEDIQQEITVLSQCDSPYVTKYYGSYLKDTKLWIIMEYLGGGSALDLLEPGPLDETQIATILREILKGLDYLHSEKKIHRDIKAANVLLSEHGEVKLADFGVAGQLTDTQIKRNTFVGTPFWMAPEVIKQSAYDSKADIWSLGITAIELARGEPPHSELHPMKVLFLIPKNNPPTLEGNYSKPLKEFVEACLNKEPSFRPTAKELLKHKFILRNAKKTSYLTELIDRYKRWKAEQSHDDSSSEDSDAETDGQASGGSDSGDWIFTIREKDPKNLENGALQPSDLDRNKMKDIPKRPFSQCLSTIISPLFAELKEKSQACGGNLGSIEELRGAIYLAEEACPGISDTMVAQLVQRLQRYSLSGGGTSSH
MAP kinase-interacting serine/threonine-protein kinase 2 (Homo sapiens), sequence (Q9HBH9 whole entry, looked up): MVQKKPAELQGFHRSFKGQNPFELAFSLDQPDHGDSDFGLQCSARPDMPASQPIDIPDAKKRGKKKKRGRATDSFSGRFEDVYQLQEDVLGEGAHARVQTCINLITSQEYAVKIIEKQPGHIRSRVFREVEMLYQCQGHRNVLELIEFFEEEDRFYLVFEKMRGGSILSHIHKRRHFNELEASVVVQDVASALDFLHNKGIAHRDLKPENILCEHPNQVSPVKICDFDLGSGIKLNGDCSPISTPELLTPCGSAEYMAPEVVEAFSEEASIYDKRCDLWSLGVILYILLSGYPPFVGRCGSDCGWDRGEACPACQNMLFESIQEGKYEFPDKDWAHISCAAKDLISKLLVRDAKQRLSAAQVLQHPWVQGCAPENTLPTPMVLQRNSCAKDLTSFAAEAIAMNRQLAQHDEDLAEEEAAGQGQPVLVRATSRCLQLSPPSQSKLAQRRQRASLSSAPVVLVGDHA

SMILES | residual activity [1] [%] | residual activity [2] [%] | residual activity [3] [%] | residual activity [4] [%] | residual activity [5] [%] | residual activity [6] [%] | residual activity [7] [%] | residual activity [8] [%] | residual activity [9] [%] | residual activity [10] [%] | residual activity [11] [%] | residual activity [12] [%] | residual activity [13] [%] | residual activity [14] [%] | residual activity [15] [%] | residual activity [16] [%] | residual activity [17] [%] | residual activity [18] [%] | residual activity [19] [%] | residual activity [20] [%]
O=C(Nc1cccc(Nc2cc(Nc3cccc(C(F)(F)F)c3)ncn2)c1)C1CC1 | 106 | 65 | 69 | 42 | 78 | 74 | 103 | 75 | 39 | 9 | 96 | 48 | 117 | 103 | 73 | 96 | 95 | 63 | 102 | 97
Oc1ccc(-c2nc(-c3ccc(F)cc3)c(-c3ccncc3)[nH]2)cc1 | 108 | 90 | 93 | 77 | 110 | 96 | 117 | 37 | 117 | 94 | 92 | 77 | 85 | 66 | 127 | 99 | 85 | 104 | 112 | 100
CO[C@H]1[C@@H](OC)C[C@H](C)[C@@H](OC)C2=CC(=O)C=C(NC(=O)/C(C)=C/C=C/[C@H](OC)[C@@H](OC(N)=O)/C(C)=C/[C@@H]1C)C2=O | 110 | 102 | 68 | 72 | 105 | 93 | 114 | 82 | 104 | 107 | 104 | 85 | 97 | 97 | 95 | 84 | 101 | 76 | 90 | 95
